Screening results: PubChem, Broad Institute
Only some compounds are listed: those with a hit (about 8.1% of all), similar ones and a draw of the others.
NOMO-1 viab – STK33 inhibitor candidate reducing NOMO-1 cell viability | NOMO-1 AML viability, CellTiter-Glo luminescence, 72 h | actives 7.5% (n = 37,000) | AID 2330 | inhibition, % (concentration not given with the values); in the data active means inhibition above about 80%; inconclusive means no clear call, values can overlap the other calls
Shh pathway inh – blocks Sonic Hedgehog signaling; actives 2.1% (n = 22,000); AID 2313; inhibition, % (no concentration beside the values); Shh-LIGHT2 Gli-luciferase reporter, 30 h;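 active means mean inhibition across valid replicates above about 65%, limit read from the data; inconclusive means mean under the limit, yet half or more replicates past it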;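 further: pathway switched on by Shh-conditioned medium diluted 1 in 25 in low serum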
MITF inh – MITF inhibition; inhibition, % (concentration not given with the values); AID 2240; actives 0.28% (n = 37,000); TRPM1 promoter luciferase, luminescence, 24 h; in the data active means inhibition above about 85%; inconclusive means no clear call, values can overlap the other calls; inactive means below about 68%;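 further: human melanocyte line stably carrying TRPM1 promoter luciferase reporter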
PD-1 reverse act – reversal of PD-1 mediated T-cell inhibition; primary human CD4 T cells, PD-L1 beads, CellTiter-Glo 96 h; activation, % (test concentration not listed); 29,000 tested, under 10 active; AID 2316; call rule not given here
Large screens that a line does not name were inactive.

O=C(Cn1cc(C(=O)c2ccccc2F)c2ccccc21)Nc1ccccc1	NOMO-1 viab 89 (no result: Shh pathway inh)
COc1ccc(NC(=O)Nc2ccc3c(c2)C(=O)N([C@H](C)CO)C[C@H](C)[C@@H](CN(C)Cc2ccc(C(F)(F)F)cc2)OCCCC[C@@H](C)O3)cc1	NOMO-1 viab 110.0 (no result: PD-1 reverse act)
CC(C)NC(=O)N(C)C[C@@H]1Oc2c(NC(=O)Nc3ccc(C(F)(F)F)cc3)cccc2C(=O)N([C@@H](C)CO)C[C@@H]1C	none
COc1ccc(S(=O)(=O)Nc2ccc3c(c2)CC(=O)N([C@@H](C)CO)C[C@H](C)[C@@H](CN(C)CC2CCCCC2)O3)cc1	NOMO-1 viab 109 (no result: PD-1 reverse act)
C=CCNC(=O)CSc1nccc(-c2sc3sc(Br)c(C)c3c2C)n1	NOMO-1 viab 110
COC(=O)c1ccc(NC(=O)CSc2nnc(-c3cccnc3)n2-c2ccccc2)cc1	none (no result: Shh pathway inh)
COc1cccc(C(=O)NC(c2ccc(Cl)cc2)c2c(O)ccc3ccccc23)c1 (centres undefined)	NOMO-1 viab 108.1, MITF inh 101.5 (no result: Shh pathway inh)
Cc1ccc(S(=O)(=O)Nc2ccc3c(c2)C(=O)N([C@H](C)CO)C[C@H](C)[C@H](CN(C)S(=O)(=O)c2ccccc2)OCCCC[C@@H](C)O3)cc1	NOMO-1 viab 91.3
CC(=O)Nc1ccc(NC(=O)CN(c2cccc(C(F)(F)F)c2)S(C)(=O)=O)cc1	none (no result: Shh pathway inh)
C[C@H]1CN([C@@H](C)CO)C(=O)Cc2cc(NC(=O)CCCCCC(=O)Nc3ccccc3N)ccc2O[C@@H]1CN(C)Cc1ccc(Oc2ccccc2)cc1	NOMO-1 viab 122 (no result: Shh pathway inh)
C[C@@H]1CN([C@@H](C)CO)C(=O)Cc2cc(NC(=O)Nc3ccc(C(F)(F)F)cc3)ccc2O[C@@H]1CN(C)C(=O)NC1CCCCC1	NOMO-1 viab 113
C[C@H](CO)N1C[C@H](C)[C@H](CN(C)S(=O)(=O)c2ccc(F)cc2)Oc2ccc(NC(=O)Nc3ccc(C(F)(F)F)cc3)cc2CC1=O	NOMO-1 viab 119.4
Cc1ccc(NC(=O)CC(C(=O)O)N(C)C)cc1 (centres undefined)	none (no result: Shh pathway inh)
CCc1cc2c(=O)n(CC(=O)Nc3cc(OC)ccc3OC)cnc2s1	none (no result: Shh pathway inh)
CCOC(=O)C1=C(CSc2ccc(Cl)cc2)NC(=O)NC1c1cc(C)ccc1C (centres undefined)	NOMO-1 viab 115
CO[C@H]1C[C@@H]2CC[C@@H](C)[C@@](O)(O2)C(=O)C(=O)N2CCCC[C@H]2C(=O)O[C@H]([C@H](C)C[C@@H]2CC[C@@H](O)[C@H](OC)C2)CC(=O)[C@H](C)/C=C(\C)[C@@H](O)[C@@H](OC)C(=O)[C@H](C)C[C@H](C)/C=C/C=C/C=C\1C	NOMO-1 viab 131
O=C(CCC(=O)N(Cc1ccccc1)Cc1ccccc1)Nc1ccc(F)cc1	none
Cc1noc(C)c1S(=O)(=O)Nc1ccc2c(c1)C(=O)N([C@H](C)CO)C[C@H](C)[C@H](CN(C)Cc1ccc(C(=O)Nc3ccccc3N)cc1)OCCCC[C@@H](C)O2	NOMO-1 viab 139 (no result: Shh pathway inh)
O=C(/C=C/c1ccccc1)CC(O)(c1ccccc1)C(F)(F)F (centres undefined)	NOMO-1 viab 122
CCOc1ccc(NC(=O)C(C)Sc2nnnn2-c2ccccc2)cc1 (centres undefined)	none (no result: Shh pathway inh)
COc1ccc(NC(=O)Nc2ccc3c(c2)CC(=O)N([C@@H](C)CO)C[C@@H](C)[C@@H](CN(C)Cc2ccc(C(=O)Nc4ccccc4N)cc2)O3)cc1	NOMO-1 viab 86 (no result: Shh pathway inh)
CSc1cccc(NC(=O)C(C)NS(=O)(=O)c2ccccc2)c1 (centres undefined)	none (no result: Shh pathway inh)
Cc1csc2sc(-c3ccnc(SCc4ccccc4)n3)c(C)c12	none
C[C@@H]1O[C@@H](O[C@H]2[C@H](O)[C@@H](O)[C@H](O[C@H]3[C@H](O[C@H]4CC[C@@]5(C)C(=CC[C@H]6C7C[C@@H]8O[C@]9(CC[C@@](C)(CO[C@@H]%10O[C@H](CO)[C@@H](O)[C@H](O)[C@H]%10O)O9)[C@H](C)C8[C@@]7(C)CCC65)C4)O[C@H](CO)[C@@H](O)[C@@H]3O)O[C@@H]2CO)[C@H](O)[C@H](O)[C@H]1O (some centres undefined)	Shh pathway inh 97 (no result: NOMO-1 viab, MITF inh, PD-1 reverse act)
C[C@@H]1CN([C@H](C)CO)C(=O)c2cccc(NC(=O)Nc3ccc(C(F)(F)F)cc3)c2O[C@@H]1CN(C)Cc1ccc(C(=O)O)cc1	none
O=C(c1ccccc1)c1cccc(N=Cc2c(O)[nH]c(=O)[nH]c2=O)c1	none
CCOc1ccc(-n2nc3ccc(NC(=O)COc4ccccc4Cl)cc3n2)cc1	none (no result: Shh pathway inh)
COc1ccc(S(=O)(=O)Nc2cccc3c2O[C@@H](CN(C)CC2CCCCC2)[C@@H](C)CN([C@H](C)CO)C3=O)cc1	Shh pathway inh 71
C[C@H](CO)N1C[C@H](C)[C@@H](CN(C)Cc2ccc(Cl)c(Cl)c2)Oc2c(NC(=O)c3ccc(-c4nccs4)cc3)cccc2C1=O	NOMO-1 viab 115.7
CC1=CC(c2ccoc2)c2c(oc(N)c(C#N)c2=O)S1 (centres undefined)	none
C[C@@H]1CN([C@H](C)CO)C(=O)c2cccc(N(C)C)c2O[C@H]1CN(C)Cc1ccc(C(F)(F)F)cc1	NOMO-1 viab 81
O=C(O)CCC(=O)Cc1ccccc1	MITF inh inconclusive
